The target in experiment [1] is PU.1 (IVT) (UniProt P17947 1-270). Description: protein-binding microarray (PBM); 20 mM HEPES pH 7.9, 100 mM NaCl, 1 mM DTT, 0.2 mg/mL BSA, 0.02% Triton X-100, 2% milk, 0.4 mg/mL salmon testes DNA; 1 h; temperature not stated; high values mean tight binding. The following applies: dsDNA, one strand shown. Put shortly:
(§1)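 PU.1, full-length and untagged, came from coupled human in vitro transcription/translation and was bound for 1 h to double-stranded DNA microarrays of 20-bp genomic sites and single-nucleotide variants in HEPES pH 7.9, 100 mM NaCl, 2% milk and salmon testes DNA. After antibody detection, the values were taken as z-scores of scanned fluorescence normalised by linear regression.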

For experiment [2] the target is unchanged. The description is as above. To be noted: dsDNA, one strand shown. A digest of the protocol: as §1
This is another data set of the same source.

The full ranking holds about 3,700 sequences; the median of “z-score” is about 4, and the highest 2% start at about 8.4. What follows is part of a selection rich in the highest values, with near analogues and random picks from the rest.

As for “GCCTAGCACTGATAGAGGAAGTGCAACCAGTGCTAGGTCTTGATTCGCTTGACGCTGCTG”, the binding signal in the experiment with PU.1 (IVT) [1] was 4.92 z-score.
Still for that read-out and setting: under “GCCTAGCACGATAGCAGGAAGTGAAACTAGTGCTAGGTCTTGATTCGCTTGACGCTGCTG” stands 3.14 z-score; under “GCCTAGCACGCAGAGAGGAAGTGTGAATGGTGCTAGGTCTTGATTCGCTTGACGCTGCTG”, 3.72 z-score.
“GCCTAGCACTGAGAGGAGAAGTGAAACCCGTGCTAGGTCTTGATTCGCTTGACGCTGCTG”: the binding signal in the experiment with PU.1 (IVT) [2] was determined as 1.26 z-score.
For the sequence “GCCTAGCACATTTCTGGGAAGTGAAACTAGTGCTAGGTCTTGATTCGCTTGACGCTGCTG”, in the experiment with PU.1 (IVT) [1], the binding signal was determined as 1.93 z-score.
“GCCTAGCACATAAAAGGGAAGTGGGGCATGTGCTAGGTCTTGATTCGCTTGACGCTGCTG” gave a binding signal with PU.1 (IVT) [1] of 5.38 z-score.
The same measure, in the same setting: under “GCCTAGCACAGAAAAAGGAAGTGAGCAAAGTGCTAGGTCTTGATTCGCTTGACGCTGCTG” stands 5.53 z-score.
The same measure, in the same setting: the result for “GCCTAGCACTTAAAGAGGAAGAGCATCTTGTGCTAGGTCTTGATTCGCTTGACGCTGCTG” reads 3.21 z-score.
As for “GCCTAGCACTCAAAGAGGAAGTGACATTTGTGCTAGGTCTTGATTCGCTTGACGCTGCTG”, the binding signal with PU.1 (IVT) [2] came out at 7.03 z-score.
Regarding “GCCTAGCACGAAAAAGGGAACTGGTTGGGGTGCTAGGTCTTGATTCGCTTGACGCTGCTG”, the binding signal with PU.1 (IVT) [2] was found to be 5.22 z-score.
In the case of “GCCTAGCACGGAAGAAGGAAGTGGGGGCCGTGCTAGGTCTTGATTCGCTTGACGCTGCTG”, the binding signal in the experiment with PU.1 (IVT) [2] turned out to be 3.66 z-score.
Still for that read-out and setting: under “GCCTAGCACAGGAGGAGGAAGTGGGGGGAGTGCTAGGTCTTGATTCGCTTGACGCTGCTG” stands 4.05 z-score; under “GCCTAGCACGATAAGAGGAACTGTAAGCTGTGCTAGGTCTTGATTCGCTTGACGCTGCTG”, 3.92 z-score.
The sequence “GCCTAGCACTGAGAGGAGAAGTGAAATCTGTGCTAGGTCTTGATTCGCTTGACGCTGCTG” gave a binding signal with PU.1 (IVT) [1] of 1.39 z-score.
Same read-out and setting: under “GCCTAGCACCAAATTAGGAACTGATGCGGGTGCTAGGTCTTGATTCGCTTGACGCTGCTG” stands 2.14 z-score.
In the experiment with PU.1 (IVT) [1], “GCCTAGCACGCTAAGAGGAAGTCCTCTGTGTGCTAGGTCTTGATTCGCTTGACGCTGCTG” came in with a binding signal of 5.07 z-score.
In the experiment with PU.1 (IVT) [2], “GCCTAGCACAAAAAGCGGAAGTGCAAAAGGTGCTAGGTCTTGATTCGCTTGACGCTGCTG” yielded a binding signal of 8.5 z-score.
On the same count and under the same terms, the result for “GCCTAGCACAAAAAGAGGAAGGGACCCAAGTGCTAGGTCTTGATTCGCTTGACGCTGCTG” reads 5.29 z-score; that for “GCCTAGCACAAAAAGAGGAAGTGGTACAAGTGCTAGGTCTTGATTCGCTTGACGCTGCTG”, 8.76 z-score; that for “GCCTAGCACAAAAAAAGGAAGTGAGATAAGTGCTAGGTCTTGATTCGCTTGACGCTGCTG”, 6.74 z-score.
“GCCTAGCACAAGAGGAGGAAGTGAGAGAGGTGCTAGGTCTTGATTCGCTTGACGCTGCTG” had a binding signal with PU.1 (IVT) [2] of 4.33 z-score.
Consider “GCCTAGCACAAAAAGAGGAAGGGTGGCTGGTGCTAGGTCTTGATTCGCTTGACGCTGCTG”, for which the binding signal with PU.1 (IVT) [1] is 4.91 z-score.
Same read-out and setting: under “GCCTAGCACAAAAGGAGGAAGTGATGATGGTGCTAGGTCTTGATTCGCTTGACGCTGCTG” stands 6.55 z-score.
“GCCTAGCACAAAAAAAGGAAGTGGTAGCAGTGCTAGGTCTTGATTCGCTTGACGCTGCTG”: the binding signal with PU.1 (IVT) [2] is 6.75 z-score.
The same measure, in the same setting: the result for “GCCTAGCACAAAAAGAGGAAGTGATGATGGTGCTAGGTCTTGATTCGCTTGACGCTGCTG” reads 9.07 z-score; that for “GCCTAGCACAAAAAGAGGAAGTGAGATGGGTGCTAGGTCTTGATTCGCTTGACGCTGCTG”, 8.88 z-score.
With “GCCTAGCACACAAAGGGGAAGTGCTAGGGGTGCTAGGTCTTGATTCGCTTGACGCTGCTG”, in the experiment with PU.1 (IVT) [1], the binding signal came to 6.35 z-score.
Still for that read-out and setting: under “GCCTAGCACAAAAAAAGGAAGTGCTCAAGGTGCTAGGTCTTGATTCGCTTGACGCTGCTG” stands 6.42 z-score; under “GCCTAGCACGAAAGGAGGAAGTGAAACTGGTGCTAGGTCTTGATTCGCTTGACGCTGCTG”, 6.19 z-score; under “GCCTAGCACCAAATGAGGAATTGATGCGGGTGCTAGGTCTTGATTCGCTTGACGCTGCTG”, 2.8 z-score.
With “GCCTAGCACCAGAAAAGGAAGTAAGCCACGTGCTAGGTCTTGATTCGCTTGACGCTGCTG”, in the experiment with PU.1 (IVT) [2], the binding signal was determined as 3.98 z-score.
Same read-out and setting: under “GCCTAGCACAAAAAAAGGAAGTACAGTAAGTGCTAGGTCTTGATTCGCTTGACGCTGCTG” stands 6.54 z-score; under “GCCTAGCACGCAAAGAGGAAGTGACTCAAGTGCTAGGTCTTGATTCGCTTGACGCTGCTG”, 6.81 z-score.
On the same count and under the same terms, under “GCCTAGCACAAAAAGAGGAAGTACATTAAGTGCTAGGTCTTGATTCGCTTGACGCTGCTG” stands 8.68 z-score; under “GCCTAGCACAAAAAGAGGAAGTGACTTCAGTGCTAGGTCTTGATTCGCTTGACGCTGCTG”, 8.34 z-score.
Same read-out and setting: the result for “GCCTAGCACAAAAAGAGGAAGTGACTCACGTGCTAGGTCTTGATTCGCTTGACGCTGCTG” reads 8.49 z-score.
“GCCTAGCACAAAAGAGGGAAGTGACATTCGTGCTAGGTCTTGATTCGCTTGACGCTGCTG” yielded a binding signal with PU.1 (IVT) [1] of 5.89 z-score.
Same read-out and setting: under “GCCTAGCACGATTTGAGGAAATGAAACTTGTGCTAGGTCTTGATTCGCTTGACGCTGCTG” stands 3.79 z-score.
In the experiment with PU.1 (IVT) [2], “GCCTAGCACAAAAAGGGGAAGTCATCTATGTGCTAGGTCTTGATTCGCTTGACGCTGCTG” showed a binding signal of 8.05 z-score.
Sequence “GCCTAGCACAATATGAGGAAGTGCTCTAGGTGCTAGGTCTTGATTCGCTTGACGCTGCTG” yielded a binding signal with PU.1 (IVT) [1] of 6.67 z-score.
Still for that read-out and setting: the result for “GCCTAGCACTTACACAGGAAGTGCTGGCAGTGCTAGGTCTTGATTCGCTTGACGCTGCTG” reads 2.14 z-score.
The sequence “GCCTAGCACACAAAGAGGAAGTCCCATTTGTGCTAGGTCTTGATTCGCTTGACGCTGCTG” displayed a binding signal in the experiment with PU.1 (IVT) [2] of 7.29 z-score.
Still for that read-out and setting: the result for “GCCTAGCACAAAATGAGGAAGTCATTCTTGTGCTAGGTCTTGATTCGCTTGACGCTGCTG” reads 8.35 z-score.
